# Screening data deposited in PubChem BioAssay by Broad Institute.
# SUMO Mot1 rescue: SUMOylation pathway inhibition by Mot1-301 growth rescue | S. cerevisiae Mot1-301 growth rescue, ATP luminescence, 38.5C; percent above DMSO median, 100 means doubled | growth rescue, % at 18.8 µM | 320,000 compounds, 1% hits | AID 2716;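 active = every valid replicate shows activation above 250% relative to neutral control wells; inactive = the rest, any valid replicate at or below 250%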;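 note: OY570 slx delta 5 strain wells were the positive control but not used for scaling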
# Casp6 inh: caspase-6 (human) enzyme inhibition; P55212; purified caspase-6, Z-VEID-R110 cleavage fluorescence; inhibition, % at 12.5 µM; 350,000 compounds, 0.53% hits;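 active = mean inhibition across replicates at least about 35%, with every replicate also reaching that limit, limit read from the data; inconclusive = only one of the two criteria met; inactive = neither criterion met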;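 note: 0% = median of neutral control wells and 100% = no fluorescence left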
# ALR inh: inhibitors of human sulfhydryl oxidase ALR; AID 485317; 290,000 compounds, 3.8% hits; P55789; purified ALR, DTT oxidation, H2O2 HRP-luminol luminescence; inhibition, % (test concentration not listed);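 active = mean replicate inhibition above about 79%, with every replicate also reaching it, limit read from the data; inconclusive = only one of the two criteria met; inactive = mean below limit and not every replicate reaching it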
# NSD2 HMT inh: inhibitors of human histone methyltransferase NSD2; O96028; NSD2 peptide methylation, AlphaScreen, 120 min; inhibition, % at 12.5 µM; 310,000 compounds, 0.54% hits; in the data active = inhibition above about 50%
# CDK5 p35 inh: CDK5/p35 (human) kinase inhibition; inhibition, % at 10 µM; Recombinant CDK5/p35, ADP-Glo luminescence, 60 min; Q00535+Q15078; 330,000 compounds, 0.01% hits;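 active = highest replicate inhibition of at least 50% and at least 75% of replicates reaching 50%; inconclusive = only one of the two criteria met; inactive = both criteria failed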;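 note: plate controls were DMSO neutral control for no effect and GW8510 at 10 µM for full effect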
# Target sequence (Q00535 whole entry, looked up): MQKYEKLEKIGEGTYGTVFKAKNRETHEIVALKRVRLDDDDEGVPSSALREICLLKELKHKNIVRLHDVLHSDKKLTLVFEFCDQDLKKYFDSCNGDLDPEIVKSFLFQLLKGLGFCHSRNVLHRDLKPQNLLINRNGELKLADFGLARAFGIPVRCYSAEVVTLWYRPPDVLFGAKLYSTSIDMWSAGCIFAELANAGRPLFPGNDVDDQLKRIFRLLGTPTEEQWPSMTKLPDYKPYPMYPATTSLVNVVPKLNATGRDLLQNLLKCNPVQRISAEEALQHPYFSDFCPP
# Target sequence (Q15078 whole entry, looked up): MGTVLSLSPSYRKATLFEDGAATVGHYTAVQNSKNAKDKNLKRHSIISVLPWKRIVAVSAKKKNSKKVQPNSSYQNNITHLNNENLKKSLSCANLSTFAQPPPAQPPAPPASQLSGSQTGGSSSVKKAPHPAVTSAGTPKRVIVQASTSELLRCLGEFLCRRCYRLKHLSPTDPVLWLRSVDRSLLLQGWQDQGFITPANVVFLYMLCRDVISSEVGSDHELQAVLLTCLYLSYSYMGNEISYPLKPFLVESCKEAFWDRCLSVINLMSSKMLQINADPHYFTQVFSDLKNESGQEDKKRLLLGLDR
# N-glyco inh: N-linked glycosylation inhibition | D54 ERlucT glycosylation luciferase reporter, 24 h; percent of 100 nM tunicamycin response | reporter increase, % at 12.5 µM | 360,000 compounds, 0.23% hits | AID 588692;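 active = mean luciferase reporter signal, scaled so untreated is 0 and the glycosylation-blocking control 100, at or above a set limit in every replicate; inconclusive = mean reaches the limit but not every replicate does; inactive = mean below the limit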;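 note: luciferase carries N-glycosylation sites so blocking glycosylation raises the light; 0% = median of neutral control wells and 100% = median of 100 nM tunicamycin wells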
# Numbers without * were called inactive; ? = inconclusive; · = no result shown. Most compounds without a hit are left out; they make up all but 3.9% or so of the library.
SMILES,SUMO Mot1 rescue,Casp6 inh,ALR inh,NSD2 HMT inh,CDK5 p35 inh,N-glyco inh
Cc1nnc2sc(SCC(=O)Nc3nccs3)nn2c1=O,-6.2,·,98.7*,-4.3,-2.7,2.4
CCC(=O)Nc1ccc(C(=O)COC(=O)c2nc3nccc(C)n3n2)cc1,13.0,68.6*,-1.7,6.6,1.5,0.2
CC(=O)Nc1ccc(C(=O)n2cnc3cc(C)c(C)cc32)cc1,18.5,·,98.7*,1.0,1.2,-1.3
CCn1c(=O)n(CC(=O)Nc2cc(OC)ccc2OC)c(=O)c2ccccc21,-3.0,·,98.7*,0.4,0.3,-0.3
Oc1ccc(-n2cccc2/C=N/n2cnnc2)cc1,1.3,0.2,0.3,-3.7,-1.8,1.9
Nc1nc(CSc2nc3ccccc3s2)nc(N2CCCCC2)n1,·,·,32.2,-0.8,0.5,-0.9
Cc1cc(=O)n(Cc2ccccc2)c2ccccc12,43.2,-2.1,-13.8,-0.6,0.0,-0.1
COc1ccccc1NC(=O)CSc1nn2c(=O)c(C)nnc2s1,-0.8,2.7,98.9*,0.4,0.2,0.0
O=C(Nc1nc(-c2ccccc2)c(-c2ccccc2)o1)c1ccc(F)cc1,17.3,·,3.0,-0.5,-0.1,2.7
COC(=O)[C@]12C[C@H](CC(=O)NCc3ccc(C)o3)C(=O)N(Cc3ccccc3)C1=C[C@H](C1CCCC1)O[C@@H]2C,·,66.0*,·,·,·,·
COCCNC[C@H]1[C@@H](c2ccccc2)[C@@H](CO)N1c1nc(C)c(C)s1,·,1.2,·,·,·,·
C[C@H](CO)N1C[C@H](C)[C@@H](CN(C)Cc2ccc(C(=O)O)cc2)Oc2c(NC(=O)NC3CCCCC3)cccc2C1=O,·,0.4,·,·,·,·
CC(=O)Nc1cccc(/C(C)=N/Nc2nc3ccccc3s2)c1,-10.7,4.3,97.9*,-6.1,1.4,0.8
CCCCOc1ccc(-c2nc(=S)[nH][nH]2)cc1,7.9,·,98.8*,-1.0,6.9,0.8
O=C(CCl)N1N=C(c2ccco2)CC1c1cccs1 (configuration not stated),-5.9,·,7.6,·,-0.6,2.3
Cc1cc(C(=O)Nc2cccc3c2O[C@@H](CN(C)C(=O)Nc2ccc4c(c2)OCO4)[C@@H](C)CN([C@@H](C)CO)C3=O)n(C)n1,·,-0.7,·,·,·,·
Oc1cccc(Nc2nc(NCC3CCCO3)c3ccccc3n2)c1 (configuration not stated),-9.4,·,99.7*,·,7.3,-4.0
COc1ccccc1-c1cn(CC[C@@H]2CC[C@@H](NC(=O)C3CCCCC3)[C@H](CO)O2)nn1,·,-0.9,·,·,·,·
CC(C)NC(=O)N(C)C[C@@H]1Oc2c(NC(=O)C3CC3)cccc2C(=O)N([C@@H](C)CO)C[C@H]1C,·,-1.2,·,·,·,·
NC(Cc1ccc(Oc2ccc(O)cc2)cc1)C(=O)O (configuration not stated),3.7,·,4.6,·,·,·
COc1ccc(C(=O)Oc2ccc(=O)n(-c3ccccc3)n2)cc1,·,·,97.5*,1.2,0.6,0.5
COC(=O)C[C@H]1CC[C@@H]2[C@@H](COc3ccc(NC(=O)Nc4ccc(C#N)cc4)cc3C(=O)N2C)O1,·,-0.2,·,·,·,·
CO[C@H]1CN(C)C(=O)c2cc(NC(=O)c3ccccc3F)ccc2OC[C@@H](C)N(C(=O)c2ccccc2F)C[C@@H]1C,·,-1.8,·,·,·,·
COc1cc(-c2nc3ccccn3c2/N=C/c2ccc(F)cc2)ccc1O,111.9,0.3,95.1*,-1.2,1.4,2.1
Cc1nccn1CC(=O)c1ccc(O)c(O)c1,-7.1,-2.9,87.0*,·,-0.3,2.5
SMILES,SUMO Mot1 rescue,Casp6 inh,ALR inh,NSD2 HMT inh,CDK5 p35 inh,N-glyco inh
Cc1ccccc1S(=O)(=O)NC1OC(=O)C(Oc2ccccc2)=C1Br (configuration not stated),·,5.9,94.9*,1.6,0.0,-1.6
Cc1ccccc1[C@@]1(C)ON(c2ccccc2C(F)(F)F)C1=O,-5.1,-2.4,5.5,·,1.5,8.0
O=C(/C=C/c1cccnc1)c1ccc(F)cc1,·,·,·,13.2,·,·
Cc1ccccc1-n1c2nc(=O)n(C)c(=O)c-2cc2ccccc21,168.8,-0.1,·,-2.5,-0.7,4.5
C/C=C/c1ccc([C@@H]2[C@H](CO)N3CCCCN(C(=O)Nc4cc(F)ccc4F)C[C@@H]23)cc1,·,-5.6,·,·,·,·
NC(=O)SCC(=O)Nc1ccc(Cl)cc1,18.7,·,99.2*,-0.8,-2.0,1.8
C[C@H](CO)N1C[C@H](C)[C@H](CN(C)S(=O)(=O)c2cn(C)cn2)Oc2ccc(NC(=O)Cc3ccccc3)cc2C1=O,·,-1.2,·,·,·,·
COc1ccc(N2CCN(C(CNS(C)(=O)=O)c3ccco3)CC2)cc1 (configuration not stated),-10.7,1.1,92.2*,0.2,0.2,1.2
Cc1cc(C)c(C(=O)N2CCCC(Nc3ccc(F)cc3)C2)o1 (configuration not stated),3.2,1.6,98.8*,4.3,·,1.2
C[C@@H]1CN([C@@H](C)CO)S(=O)(=O)c2ccc(C#Cc3ccc(F)cc3)cc2O[C@@H]1CN(C)C(=O)NC1CCCC1,·,-1.4,·,·,·,·
COC(=O)c1sc(-c2cccs2)cc1NC(=O)/C=C/C(=O)O,-26.1,30.4,98.0*,·,0.4,2.7
C[C@H](CO)N1C[C@H](C)[C@H](CN(C)Cc2ccc(Cl)c(Cl)c2)Oc2ccc(NS(=O)(=O)c3cccs3)cc2CC1=O,·,-2.3,·,·,·,·
Nc1c(C(=O)Nc2ccc(S(=O)(=O)N3CCCC3)cc2)sc2nc3cc4c(cc3cc12)CCC4,-18.3,·,-1.4,-1.4,2.3,17.8
O=C(CSc1nc(-c2ccccc2)c(-c2ccccc2)[nH]1)NCCN1C(=O)CSC1=O,-4.0,·,98.8*,11.2,0.8,13.0
Cc1ccn2c(NC3CCCC3)c(-c3ccsc3)nc2c1,-4.8,-1.9,88.7*,-2.2,0.4,0.2
O=C(Nc1ccc(Cl)c(Cl)c1)N[C@@H]1CC[C@H](CCNC(=O)c2ccc(F)cc2)O[C@H]1CO,·,-1.2,·,·,·,·
Cc1ccc(C(=O)NC(=S)NNC(=O)CC#N)cc1,11.6,1.3,99.2*,-3.8,4.4,3.7
CCOC(=O)CSc1nc(N2CCOCC2)c2c(c1C#N)CC(C)(C)N(C)C2,20.7,·,99.6*,4.1,-1.6,1.2
O=[N+]([O-])c1ccc(S(=O)(=O)N2CCC3(CC2)OCCN3S(=O)(=O)c2cccs2)cc1,-5.7,35.6*,-7.0,11.7,-1.0,-1.9
COc1cc2c(cc1OC)C(c1ccc3c(c1)OCO3)C1=C(CC(C)(C)CC1=O)N2 (configuration not stated),-5.8,·,98.5*,·,0.7,-2.2
COc1cc(Nc2nc3c(N)cc(C(F)(F)F)cc3nc2-c2ccccc2)cc(OC)c1OC,·,-1.5,·,-1.3,-0.6,26.3*
O=C(COC(=O)c1cc(-c2ccc(Cl)s2)nc2ccccc12)NCc1ccco1,174.0,·,91.8*,-0.8,0.9,1.6
CCN(Cc1ccccc1)c1ccc(/C=N/N2CCOCC2)cc1,7.3,1.9,98.4*,0.3,-0.4,-1.4
CC(=O)N1CCN(c2ccc(NC(=O)c3ccc(Cl)cc3)cc2)CC1,-4.2,0.6,2.7,0.5,0.7,0.0
COc1cccc(-c2ccc3c(c2)[C@H]2[C@H](CCN2C(=O)C2CCCC2)[C@H](CO)N3)c1,·,1.2,·,·,·,·
